# Values joined by “and” are separate entries in the source; they are usually repeats but may differ in a detail not shown here. Equal entries are not always repeated. Records with an inconclusive call do not appear. Values without a mark were called inactive. Active and inactive are the calls of the source. Calls follow the shape of the dose curve; as a rule, active = well fitted inhibition curve with a large enough effect; inconclusive = small, poorly fitted or top-dose-only effect; inactive = flat fitted curve, though single readings scatter.
# Experiment: Primary qHTS for inhibitors of nuclear receptor binding SET domain protein 2 (NSD2) in an isogenic RCH-ACV NSD2 p.E1099K mutant (9B) (AID 1645876); also: nearly all actives have a fitted effect of over 70% in size
# Settings: RCH-ACV (leukaemia line) NSD2 E1099K (9B) viability, CellTiter-Glo, 72 h; series mostly up to 44.9 µM; activity change, negative = viability loss: at the top concentration
# % is scaled to controls: 0 for no effect and ±100 for the full control effect; potency is read from the fitted curve at half-maximal effect.
Structure (SMILES),Potency,"activity change, negative = viability loss",outcome
C=C1CC2OC(=O)C(=C)C2C(OC(=O)/C(C)=C\C)CC2(C)OC1=CC2=O (centres undefined),2.01 µM (active),,
CN(C)CC1CCn2c(c(C3=C(c4cn(C)c5ccccc45)C(=O)NC3=O)c3ccccc32)C1 (centres undefined),7.28 µM (active),,
C=C1C(=O)O[C@@H]2[C@H]1CC(=O)[C@H](C)[C@@](O)(C(=O)/C=C/C)[C@H]2OC(=O)C(C)CC (some centres undefined),1.27 µM (active),,
COc1cc(/C=C/C(=O)NCCn2c(C(F)(F)F)cc3ccccc32)cc(OC)c1OC,,-80.6%,
CC(C)CC(=O)c1c(O)cc2c(c1O)C(CC(C)C)C1=C(O2)C(C)(C)C(=O)C(C)(C)C1=O (centres undefined),10 µM (active),,
CCn1c2ccccc2c2cc(Nc3ccnc(NCCCN4CCOCC4)n3)ccc21,2.9 µM (active),,
COC1C=C(C)C(O)(CO)C2(C)CCCC(C)(C)C12 (centres undefined),,-11.1%,
Nc1c(S(=O)(=O)c2ccccc2)c2nc3ccccc3nc2n1-c1ccc(F)cc1,,4.8%,
CC#CCn1c(N2CCCC(N)C2)nc2c1c(=O)n(Cc1nc(C)c3ccccc3n1)c(=O)n2C (centres undefined),,-21%,
COc1cc(O)cc(OC2OC(CO)C(O)C(O)C2O)c1 (centres undefined),,,inactive
C=C1C(=O)O[C@@H]2[C@H]3C(C)=CC(=O)C3=C(C)CC[C@@H]12,2.9 µM (active),,
CCN1CCN(Cc2ccc(NC(=O)c3ccc(C)c(Oc4ncnc5[nH]c(C)cc45)c3)cc2C(F)(F)F)CC1,2.05 µM (active),,
C=C(COC(=O)C(O)C(O)CN)C12OC1C1(C)C(=CC2=O)C(O)C(O)CC1C (centres undefined),,-22.5%,
Fc1ccc2[nH]ccc2c1-c1nc(N2CCOCC2)c2sc(CN3CCN(CC4CC4)CC3)cc2n1,205 nM (active) and 3.72 µM (active),,
O=C(NCC1CCN(Cc2cccc(Cl)c2)CC1)[C@@H]1CCCN(c2ncnc3c2nc2n3CCCC2)C1,,-19%,
CCC(C)C1NC(=O)C(Cc2ccccc2)NC(=O)C(CCCCCC(=O)C(O)CO)NC(=O)C2CCCCN2C1=O (centres undefined),6.08 µM (active),,
CC(=O)OC1[C@H]2[C@@H](C[C@@H](C)[C@@H]3C=CC(=O)[C@@]13C)OC(=O)[C@@H]2C (some centres undefined),10.3 µM (active),,
C=C1C(=O)O[C@@H]2/C=C(\CO)CC/C=C(/C=O)C[C@@H](O)[C@@H]12,6.49 µM (active),,
C1=C/COCc2cc(ccc2OCCN2CCCC2)Nc2nccc(n2)-c2cccc(c2)COC/1,325 nM (active) and 417 nM (active),,
COC(=O)Nc1cc(Nc2cc(NC3CC3)c3ncc(C#N)n3n2)c(Cl)c(N2CCN(C)CC2)c1,0.742 µM (active),,

Structure (SMILES),Potency,"activity change, negative = viability loss",outcome
O=C(O)CSc1cc(NS(=O)(=O)c2ccc(Br)cc2)c2ccccc2c1O,7.28 µM (active),,
CC1(C)CC[C@]2(C(=O)O[C@@H]3O[C@H](CO)[C@@H](O)[C@H](O)[C@H]3O)CC[C@]3(C)C(=CCC4[C@@]5(C)CC[C@H](O[C@@H]6O[C@H](C(=O)O)[C@H](O)[C@H](O)[C@H]6O)C(C)(C)C5CC[C@]43C)[C@@H]2C1 (some centres undefined),6.08 µM (active),,
C=C1C(=O)O[C@H]2C[C@@H](C)[C@@H]3CCC(=O)[C@@]3(C)C[C@H]12,3.65 µM (active),,
CC(=O)[C@H]1CC[C@H]2[C@@H]3CC=C4C[C@@H](OS(=O)(=O)O)CC[C@]4(C)[C@H]3CC[C@]12C,,-14.5%,
Cc1c[nH]c2ncnc(N3CCC(CN)(C(=O)Nc4cccc(OC(=O)N(C)C)c4)CC3)c12,9.34 µM (active) and 7.42 µM (active),,
O=C(Nc1ccccc1Cl)c1cnc2ccc(C3CCNCC3)cn12,1.29 µM (active),,
CC(C)C[C@H](C(=O)O)c1cc(-c2ccc(C(F)(F)F)cc2)cc(-c2ccc(C(F)(F)F)cc2)c1,9.16 µM (active),,
Nc1nc(NC2CC2)cc(-c2cccc(Cl)c2Cl)n1,4.59 µM (active),,
C=C1C(=O)O[C@H]2C1CCC(C)=C1C(=O)C=C(C)[C@@]12O (some centres undefined),20.5 µM (active),,
C=C1CC[C@@H]2[C@](C)(CO)[C@H](O)CC[C@@]2(C)[C@@H]1CC(=O)C1=CCOC1=O,,-28%,
C=C(C)C(=O)O[C@H]1C[C@@](C)(O)C2(O)CCC(C)(/C=C3/OC(=O)C(COC)=C31)O2 (some centres undefined),1.42 µM (active),,
C[C@@H]1C[C@H]2O[C@@]3(O[C@@H]2C(C)(C)O)C(O)[C@@]2(C)C4CCC5C(C)(C)[C@@H](O[C@H]6OC[C@H](O)[C@@H](O)[C@@H]6O)CC[C@@]56C[C@@]46CC[C@]2(C)C13 (some centres undefined),,-18% [at 17.3 µM],
C=C(C)C1CC(O)C(C)C12CC(O)C1(C)OC1C2O (centres undefined),4.59 µM (active),,
NC(=O)c1ccccc1Nc1ccnc(Nc2cccc(O)c2)n1,0.742 µM (active),,
O=c1cc(OCc2ccc(F)cc2)ccn1-c1ccc(OCCN2CCCC2)cc1,23 µM (active),,
Cc1[nH]c(/C=C2\C(=O)Nc3ccc(S(=O)(=O)N(C)c4cccc(Cl)c4)cc32)c(C)c1C(=O)N1CCN(C)CC1,9.16 µM (active) and 5.25 µM (active),,
COc1cc(/C=C2\CCCN([C@@H](C)c3ccc(F)cc3)C2=O)ccc1-n1cnc(C)c1,11.5 µM (active),,
C=C1C(=O)O[C@@H]2C(OC(=O)/C(C)=C\C)/C(C)=C\C(=O)/C=C(\C)C[C@H](O)[C@@H]12 (some centres undefined),2.26 µM (active),,
COc1ccc2[nH]c(=O)c3c(c2c1)OC(C)(C)C=C3,14.5 µM (active),,

# Reference: PubChem BioAssay (NCATS)
